Measurements published in ChEMBL document CHEMBL3988442, “University of Dundee, Small-Polar-MMV Screening Library” (2021).
Among all 48,000 compounds or so, about 13,000 (27%) showed an effect of 50% or more. This is one part of the list.

system: Wolbachia pipientis; test: Anti-Wolbachia Cell-Based Screen; assay type: functional; parameters: scale not given: in the data most compounds retested in dose-response had high values; details: 5 µM

| Compound | Percent Effect [%] |
| --- | --- |
| CC(CNS(N)(=O)=O)Oc1ccc(Cl)cc1 (centres undefined) | -13.16 |
| CNC(=O)[C@@H]1C[C@H](N)CN1Cc1cc2cc(C)cc(C)c2[nH]c1=O | 27.32 |
| CCc1[nH]c2c(CNC(=O)[C@@H]3CCCN3C)cc(C)cc2c1C | 16.75 |
| CCC(CNC(=O)c1ccc(C(N)=O)cc1)Oc1cccc(F)c1 (centres undefined) | -8.287 |
| COCC1CN(C(=O)Cc2ccsc2)Cc2c1cnn2C (centres undefined) | -19.19 |
| CCCN1CCCn2nc(CNC(=O)C3CCOC3)cc2C1 (centres undefined) | -8.283 |
| CSc1cccc(CNC(=O)C2CC(=O)N(CCN(C)C)C2)c1 (centres undefined) | 8.737 |
| O=C(NC1CCCN(CCCc2ccccc2)C1)c1ccc(Cl)s1 (centres undefined) | 85.82 |
| FC(F)(F)c1cc(C2CCNCC2)nc(-c2ccsc2)n1 | 147.1 |
| COc1cccc(NC(=O)NC(C)c2ccc3c(c2)CC(=O)N3)c1 (centres undefined) | -1.814 |
| CC1=Nc2c(c(=O)[nH]n2C(C)C)C(c2ccsc2)S1 (centres undefined) | 124.6 |
| CC(C)c1nc(C2CCCN2Cc2ccn(C)c(=O)c2)no1 (centres undefined) | -1.235 |
| Cc1nn(C)cc1C(=O)N1CCCC(n2nnc3cc(F)ccc32)C1 (centres undefined) | 70.61 |
| Cc1ccc2c(ccn2CC(=O)NC[C@@H]2CCCN3CCCC[C@H]23)c1 | 4.302 |
| COC(=O)c1ccc(Cn2nc(C)cc2C)c(OC)c1 | -3.306 |
| O=C1CCC2(CCOC2)CN1Cc1nc2ccc(Cl)cc2[nH]1 (centres undefined) | -5.094 |
| CC(C)CN1CCc2[nH]cnc2C12CCN(C(=O)c1cc[nH]n1)CC2 | -17.95 |
| Cn1cnc(S(=O)(=O)NCC2CCN(C(=O)Oc3ccccc3)CC2)c1 | -16.29 |
| O=C(NCc1ccco1)[C@@]12CCO[C@@H]1CCN(CCN1CCCC1)C2 | -0.5732 |
| NC(=O)C1CCN(Cn2nc(-c3ccc(F)cc3)oc2=O)CC1 | -1.438 |
| O=C(Nc1cc(CSCCO)ccn1)c1ccc(Cl)o1 | -51 |
| CN1CC(Oc2ccccc2)=NC(SCC(=O)Nc2ccccc2Cl)=N1 | 15.6 |
| O=C(CCCc1ccc(F)cc1)N1C[C@@H](CN2CCOCC2)[C@@H](CO)C1 | -13.37 |
| Cc1ccc(C(=O)N2CCc3ncnc(-c4cnn(C)c4)c3CC2)o1 | 96.64 |
| CCc1nnc2n1CCN(Cc1ccc3c(c1)OCCO3)C2 | 1.979 |
| O=S1(=O)C[C@@H]2[C@H](C1)N(Cc1cc(Cl)cc(Cl)c1)CCN2CC1CC1 | 5.878 |
| Cc1ncc(C(=O)N2C[C@H]3CC[C@@H]2CN(S(=O)(=O)N(C)C)C3)c(C)n1 | 4.102 |
| CC(C)N1CCN(C(=O)c2ccccc2NCc2cccnc2)CC1 | 80.75 |
| Cn1ccc(CN2CCC3(CCCN3CC3CC3)CC2)n1.O=C(O)C(F)(F)F.O=C(O)C(F)(F)F | 89.46 |
